Measured values from PubChem BioAssay.
Several values for one entry are separate records, joined by “and”; a condition that tells them apart may be missing. Equal values may be shown once. Activity calls are given as the source filed them. Unless noted, the rule behind the calls is not given here.

How the values were obtained:
[1] = tested on: Wnt5a (protein binding on small-molecule microarray); assay: small molecules binding Wnt5a protein – biophysical, small-molecule microarray, 635/667 nm fluorescence, primary screen (AID 1142); settings: 635 nm fluorescence, higher = more signal;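 note: fluorescence read at 667 nm with signal to noise per printed feature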
[2] = ATP-based viability of Huh7 replicon cells – cell-based, CellTiter-Glo luminescence, basal, 48 h, cytotoxicity control for HCV replication inhibitor project, primary screen (AID 1143); settings: higher = more signal, called active from +8 up or from −8 down;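 note: Huh7 hepatoma cells carrying a hepatitis C replication reporter with no stimulus; test concentration not given here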
[3] = Pseudomonas biofilm growth suppression – PAO1 strain, BacTiter-Glo luminescence, LB-PBS, primary screen (AID 1144); settings: P. aeruginosa PAO1 biofilm, 12 h, higher = more signal
[4] = basal CRE-LacZ reporter activity in PC12 – cell-based, unstimulated, primary screen (AID 1145); settings: no forskolin, luminescence, 4.5 h, higher = more signal, called active from +8 up or from −8 down
[5] = forskolin-driven CRE-LacZ activity in PC12 – cell-based, CRE-LacZ reporter, forskolin-stimulated, primary screen (AID 1146); settings: luminescence, 4.5 h, higher = more signal, called active from +8 up or from −8 down;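 note: PC12 cells with 6xCRE LacZ reporter stimulated by forskolin 10 µM; beta-galactosidase reporter signal reflecting CREB driven transcription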
[6] = target: Streptavidin (Streptomyces avidinii) (UniProt P22629); assay: compounds binding control protein streptavidin – biophysical, small-molecule microarray, 635/667 nm fluorescence, artefact control for SMM compound annotation, primary screen (AID 1147); settings: higher = more signal;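 note: signal reflects streptavidin binding to arrayed compounds as a control protein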
[7] = probe aInhba binding on compound microarray – biochemical, small-molecule microarray, 635/667 nm fluorescence, primary screen (AID 1148); settings: higher = more signal;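 note: score merges 667nm spot fluorescence with signal-to-noise for antibody binding to printed compounds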
Torsin-1A (Homo sapiens) [8] = target: Torsin-1A (Homo sapiens) (UniProt O14656); assay: TOR1A wild-type binding on microarray – cell lysate, small-molecule microarray, lysate, 635/667 nm, primary screen (AID 1149); settings: COS7 hTOR1A-WT lysate, 635 nm fluorescence, higher = more signal
Torsin-1A (Homo sapiens) [9] = target: Torsin-1A (Homo sapiens) (UniProt O14656); assay: torsin A mutant lysate binding on microarrays – cell lysate, small-molecule microarray, COS7 lysate, 635/667 nm fluorescence, primary screen (AID 1150); settings: COS7 hTOR1A mutant lysate, 635 nm fluorescence, higher = more signal;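 note: score pools 667 nm emission and signal to noise measuring lysate protein binding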
[10] = tested on: Sonic hedgehog protein (Shh); assay: Sonic hedgehog microarray binding compounds – biochemical, small-molecule microarray, 635/667 nm fluorescence, primary screen (AID 1151); settings: 635 nm fluorescence, higher = more signal;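 note: Shh protein binding to compounds spotted on small-molecule microarray slides; score combines spot fluorescence intensity with signal-to-noise across triplicate slides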

Sequence of Streptavidin (Streptomyces avidinii) (P22629 whole entry, looked up): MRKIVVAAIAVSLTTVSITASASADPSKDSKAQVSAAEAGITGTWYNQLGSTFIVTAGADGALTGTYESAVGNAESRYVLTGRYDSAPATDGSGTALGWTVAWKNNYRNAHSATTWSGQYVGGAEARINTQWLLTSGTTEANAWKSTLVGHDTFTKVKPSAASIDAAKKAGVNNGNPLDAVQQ
Sequence of Torsin-1A (Homo sapiens) (O14656 whole entry, looked up): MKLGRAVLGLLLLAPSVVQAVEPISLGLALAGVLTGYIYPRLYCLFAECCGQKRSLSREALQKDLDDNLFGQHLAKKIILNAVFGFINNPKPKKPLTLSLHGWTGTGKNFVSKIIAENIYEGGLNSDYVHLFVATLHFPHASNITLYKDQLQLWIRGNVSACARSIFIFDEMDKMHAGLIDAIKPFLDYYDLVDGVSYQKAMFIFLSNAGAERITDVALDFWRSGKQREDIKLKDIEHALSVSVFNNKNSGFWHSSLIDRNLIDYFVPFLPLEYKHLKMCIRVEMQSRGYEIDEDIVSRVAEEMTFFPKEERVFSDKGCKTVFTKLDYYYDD

SMILES | composite z-score [1] | z-score [2] | z-score [3] | z-score [4] | z-score [5] | composite z-score [6] | composite z-score [7] | composite z-score (Torsin-1A (Homo sapiens) [8]) | composite z-score (Torsin-1A (Homo sapiens) [9]) | composite z-score [10]
Cc1ccc(S(=O)(=O)N[C@@H]2COC(=O)CC=C[C@@H](C)[C@@H]3C=C[C@H](O)[C@@H](COC(=O)CC=C[C@H]2C)O3)cc1 | -0.0379 and -0.0821 | -0.0259 (inactive) and -3.11 (inactive) | -0.356 (inactive) and -2.59 (inactive) | -0.384 (inactive) and -0.478 (inactive) | -0.419 (inactive) and -0.201 (inactive) | -0.298 and 0.657 | -0.111 and -0.157 | 0.815 and 0.176 | 0.665 and 0.263 | 1.43 and 0.631
CC(C)[Si]1(C(C)C)OCc2cc(C3CC3)nc(CCc3ccccc3)c21 | -0.106 and 0.243 | 0.412 (inactive) and -0.432 (inactive) | -0.37 (inactive) and 0.125 (inactive) | 0.0035 (inactive) and 0.148 (inactive) | -0.271 (inactive) and -0.0043 (inactive) | 0.0746 and 0.209 | -0.0986 and -0.205 | -0.483 and 0.207 | -1.29 and 0.401 | -0.447 and 0.221
C=CCN(Cc1ccccc1)C(=O)C1N(c2ccc(CCO)cc2)C(=O)C2C(C(=O)O)C3C=CC21O3 (stereo not given) | -0.588 and -0.549 | 0.012 (inactive) and -0.668 (inactive) | -0.231 (inactive) and -1.01 (inactive) | 0.195 (inactive) and -0.899 (inactive) | 0.892 (inactive) and -0.29 (inactive) | -1.49 and -1.35 | -0.273 and -0.206 | -2.02 and -4.14 | -3.2 and -2.45 | -1.7 and -1.87
C=CCN(C(=O)C(c1cccs1)N(CCOCCO)C(=O)/C=C\C(=O)O)c1ccc(OC)cc1 (stereo not given) | -0.459 and -0.385 | -0.751 (inactive) and -0.299 (inactive) | -2.23 (inactive) | -1.58 (inactive) and -0.749 (inactive) | -0.418 (inactive) and -1.15 (inactive) | -1.09 and -2.3 | -0.128 and -0.208 | -0.16 and -1.77 | -1.17 and -0.642 | -0.452 and 0.0229
C=CCN(CCCC)C(=O)C1N(c2ccc(CCO)cc2)C(=O)C2C(C(=O)O)C3C=CC21O3 (stereo not given) | -0.612 and -0.135 | -0.544 (inactive) and -0.336 (inactive) | -0.353 (inactive) and -1.38 (inactive) | -0.224 (inactive) and 0.0524 (inactive) | -0.153 (inactive) and 0.323 (inactive) | -1.29 and -2.12 | -0.389 and -0.409 | -2.4 and -3.13 | -1.86 and -3.82 | -1.43 and -2.14
CCOC(=O)NN=C1C[C@@H](O)[C@@H](O)[C@@H]2[C@@H]3C(=O)N(Cc4ccc5c(c4)OCO5)C(=O)[C@@H]3CC[C@@H]12 | -0.0968 | -0.299 (inactive) | 1.43 (inactive) | -0.293 (inactive) | -0.341 (inactive) | 0.79 | -0.179 | 0.39 | 0.0143 | 0.191
CCOC(=O)[C@H](Cc1ccccc1)NC(=O)CCC1CC(OC(=O)NCc2cccc3ccccc23)CC2(CCCC(COC(=O)NCCCN3CCCC3=O)O2)O1 (stereo not given in full) | 0.0828 | -0.486 (inactive) | -1.02 (inactive) | -0.072 (inactive) | 0.309 (inactive) | 0.609 | -0.154 | 0.0655 | 0.327 | 0.63
C[C@@H](ON=C1[C@H]2CCn3c(=O)n(-c4ccccc4)c(=O)n3[C@H]2[C@H](O)[C@@H]2O[C@H]12)c1cn([C@H](CO)Cc2ccccc2)nn1 | -0.174 | 1.13 (inactive) | 0.867 (inactive) | -0.157 (inactive) | 1.45 (inactive) | 0.0375 | -0.0313 | 0.185 | 0.199 | 0.403
CC(C)CCN1CCc2nc(-c3ccccc3)c3c(c2C1)CO[C@@H](C)C3 | 0.0842 | 0.267 (inactive) | 0.268 (inactive) | 4.64 (inactive) | -0.44 (inactive) | 0.375 | 0.0173 | 0.509 | 0.471 | 0.827
COC(=O)C1=C(C)N(Cc2ccccc2)[C@]23O[C@](C(=O)OC)(C(=O)N2[C@@H]1c1ccccc1)[C@@H](c1ccccc1)[C@@H]3C(=O)c1ccccc1 | 0.216 and 0.0881 | -3.24 (inactive) and 0.14 (inactive) | -0.137 (inactive) | 0.751 (inactive) and 0.29 (inactive) | -1.08 (inactive) and -0.186 (inactive) | 0.454 and 0.377 | -0.0736 and -0.119 | 0.388 and 0.241 | 0.392 and 0.308 | 0.229 and 0.599
CN1C(=O)C2CC=C([C@H]3Oc4ccccc4S(=O)(=O)N4CCC[C@@H]34)CC2C1=O (stereo not given in full) | -0.0808 and 0.53 | 0.0836 (inactive) and -0.243 (inactive) | -0.129 (inactive) and -0.419 (inactive) | -1.32 (inactive) and -0.327 (inactive) | 0.123 (inactive) and 0.707 (inactive) | -0.0329 and -0.212 | -0.0963 and -0.0874 | -0.0871 and -0.296 | 0.075 and -0.165 | -0.306 and -0.272
C[C@@H]1CN2[C@@H](CC[C@@H](C)[C@@H]2c2ccc(Br)cc2)C(=O)O1 | -0.174 and -0.0451 | 0.482 (inactive) and -0.656 (inactive) | 0.259 (inactive) and -1.1 (inactive) | 0.74 (inactive) and 2 (inactive) | 0.667 (inactive) and 0.0918 (inactive) | -0.404 and -0.145 | -0.193 and 0.0506 | -0.467 and 0.111 | 0.0914 and 0.0837 | 0.486 and 0.218
C=CCN(C(=O)C(c1cccs1)N(C(=O)/C=C\C(=O)O)c1c(Cl)cccc1CO)C(C)(C)C (stereo not given) | -1.15 and -1.26 | 0.389 (inactive) and 0.124 (inactive) | 0.933 (inactive) and 1.26 (inactive) | 0.325 (inactive) and 0.471 (inactive) | -0.386 (inactive) and -0.514 (inactive) | -1.61 and -1.09 | -0.341 and -0.164 | -3.44 and -4.12 | -3.15 and -2.91 | -1.98 and -2.58
C=C[C@@H](OC)[C@H](O)c1ccc(OC)c(O)c1 | 0.192 and -0.0615 | -0.825 (inactive) and 1.07 (inactive) | 0.729 (inactive) | 0.441 (inactive) and -0.142 (inactive) | 0.0793 (inactive) and -1.37 (inactive) | -0.964 and -1.77 | -0.281 and -0.306 | 0.059 and -0.285 | -0.242 and -0.089 | 0.439 and -0.117
CCOC(=O)[C@H](CC(C)C)NC(=O)CCC1CC(OC(=O)NCc2cccc3ccccc23)CC2(CCCC(COC(=O)NCc3ccccc3)O2)O1 (stereo not given in full) | -0.147 | -0.649 (inactive) | -0.583 (inactive) | 0.286 (inactive) | 1.5 (inactive) | -0.339 | 0.0038 | -1.07 | -0.964 | -0.0293
CCN1C(=O)[C@H]2[C@H]3[C@H](O)[C@H](O)CC(=NOC)[C@@H]3CC[C@H]2C1=O | -0.254 | 0.359 (inactive) | -1.16 (inactive) | -1.12 (inactive) | -0.154 (inactive) | -0.125 | -0.0762 | -0.477 | -0.115 | -0.13
C=CCN(C(=O)C1N(C(C)(C)CO)C(=O)C2C(C(=O)O)C3C=CC21O3)c1ccc(OC)cc1 (stereo not given) | -0.737 and -0.572 | -0.265 (inactive) and -0.156 (inactive) | 1.42 (inactive) | -0.761 (inactive) and -0.501 (inactive) | -1.27 (inactive) and -0.62 (inactive) | -1.73 and -1.67 | -0.227 and -0.38 | -2.67 and -1.85 | -1.25 and -2.3 | -0.639 and -2.16
CC[C@@H]1C(Sc2ccccc2)C(C(=O)O)[C@H](c2ccc(C)cc2)N1S(=O)(=O)c1ccc(C)cc1 (stereo not given in full) | 0.142 and 0.0997 | -0.318 (inactive) and -2.15 (inactive) | 0.281 (inactive) and 0.139 (inactive) | -0.574 (inactive) and -0.415 (inactive) | -0.0531 (inactive) and -0.545 (inactive) | 1.46 and 1.59 | -0.025 and -0.0736 | 1.19 and 0.429 | 1.5 and -0.0197 | 0.801 and -0.436
CO[C@H]1COC(=O)CC=C[C@@H](C)COC(=O)[C@H](CCSC)NC(=O)CC=C[C@@H]1C | 0.748 and 0.382 | -1.11 (inactive) and -1.94 (inactive) | -0.2 (inactive) | -0.473 (inactive) and 0.882 (inactive) | -0.367 (inactive) and -0.742 (inactive) | -0.909 and -1.04 | -0.0645 and -0.341 | 3.27 and 3.04 | 3.74 and 3.09 | 1.74 and 2.35
C=CCN(C(=O)C(c1cccs1)N(C(=O)/C=C\C(=O)O)C(C)(C)CO)c1ccc(OC)cc1 (stereo not given) | -0.0325 and -0.446 | -1.8 (inactive) and -0.679 (inactive) | -1.09 (inactive) | -0.488 (inactive) and -0.619 (inactive) | -1.07 (inactive) and 0.149 (inactive) | -1.19 and -0.56 | -0.061 and -0.0371 | -1.58 and -0.301 | -0.269 and 1.24 | -0.763 and -0.121
CC(C)=NO[C@@H](C)c1cc(-c2c(C)cc(C)cc2C)no1 | -0.278 | -2.11 (inactive) | -1.37 (inactive) | 1.49 (inactive) | -0.49 (inactive) | 0.186 | -0.128 | 0.0381 | -0.281 | -0.104
C=CCN(CCCCC)C(=O)C1N(CCOCCO)C(=O)C2C(C(=O)O)C3C=CC21O3 (stereo not given) | -1.49 and -0.76 | 0.41 (inactive) and -0.417 (inactive) | 1.73 (inactive) and 1.24 (inactive) | 0.866 (inactive) and 0.601 (inactive) | 0.17 (inactive) and -0.469 (inactive) | -1.6 and -1.66 | -0.278 and -0.3 | -2.98 and -2.79 | -0.411 and -1.26 | -1.44 and -0.292
C=C[C@H](C)[C@@H](O)c1ccc(OCCO)cc1 | -0.827 and -0.751 | -1.64 (inactive) and 0.216 (inactive) | 0.0711 (inactive) and -0.987 (inactive) | -0.883 (inactive) and 0.861 (inactive) | -0.783 (inactive) and -0.722 (inactive) | 0.129 and -0.772 | -0.37 and -0.208 | -1.96 and -1.8 | -2.09 and -1.25 | 0.134 and 0.524
